For assay [1], the system named is Wnt5a (protein binding on small-molecule microarray). The assay is described as follows: small molecules binding Wnt5a protein – biophysical, small-molecule microarray, 635/667 nm fluorescence, primary screen (AID 1142).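 Further: fluorescence read at 667 nm with signal to noise per printed feature.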 Particulars: 635 nm fluorescence, higher = more signal.
The nature of assay [2]: ATP-based viability of Huh7 replicon cells – cell-based, CellTiter-Glo luminescence, basal, 48 h, cytotoxicity control for HCV replication inhibitor project, primary screen (AID 1143).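 Further: Huh7 hepatoma cells carrying a hepatitis C replication reporter with no stimulus; test concentration not given here.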 To be noted: higher = more signal, called active from +8 up or from −8 down. For orientation: A replicon is a self-replicating genome or part of one, used to study replication in cells.
A short description of assay [3]: Pseudomonas biofilm growth suppression – PAO1 strain, BacTiter-Glo luminescence, LB-PBS, primary screen (AID 1144). To be noted: P. aeruginosa PAO1 biofilm, 12 h, higher = more signal.
Assay [4] can be described thus: basal CRE-LacZ reporter activity in PC12 – cell-based, unstimulated, primary screen (AID 1145). Particulars: no forskolin, luminescence, 4.5 h, higher = more signal, called active from +8 up or from −8 down.
Assay [5] is described as follows: forskolin-driven CRE-LacZ activity in PC12 – cell-based, CRE-LacZ reporter, forskolin-stimulated, primary screen (AID 1146).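 Further: PC12 cells with 6xCRE LacZ reporter stimulated by forskolin 10 µM; beta-galactosidase reporter signal reflecting CREB driven transcription.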 To be noted: luminescence, 4.5 h, higher = more signal, called active from +8 up or from −8 down.
Assay [6] has as its target Streptavidin (Streptomyces avidinii) (UniProt P22629). The assay is described as follows: compounds binding control protein streptavidin – biophysical, small-molecule microarray, 635/667 nm fluorescence, artefact control for SMM compound annotation, primary screen (AID 1147).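 Further: signal reflects streptavidin binding to arrayed compounds as a control protein.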 To be noted: higher = more signal.
Assay [7] is described as follows: probe aInhba binding on compound microarray – biochemical, small-molecule microarray, 635/667 nm fluorescence, primary screen (AID 1148).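 Further: score merges 667nm spot fluorescence with signal-to-noise for antibody binding to printed compounds.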 To be noted: higher = more signal.
The target of assay [8] is Torsin-1A (Homo sapiens) (UniProt O14656). In words: TOR1A wild-type binding on microarray – cell lysate, small-molecule microarray, lysate, 635/667 nm, primary screen (AID 1149). Particulars: COS7 hTOR1A-WT lysate, 635 nm fluorescence, higher = more signal.
Sequence of Torsin-1A (Homo sapiens) (O14656 whole entry, looked up): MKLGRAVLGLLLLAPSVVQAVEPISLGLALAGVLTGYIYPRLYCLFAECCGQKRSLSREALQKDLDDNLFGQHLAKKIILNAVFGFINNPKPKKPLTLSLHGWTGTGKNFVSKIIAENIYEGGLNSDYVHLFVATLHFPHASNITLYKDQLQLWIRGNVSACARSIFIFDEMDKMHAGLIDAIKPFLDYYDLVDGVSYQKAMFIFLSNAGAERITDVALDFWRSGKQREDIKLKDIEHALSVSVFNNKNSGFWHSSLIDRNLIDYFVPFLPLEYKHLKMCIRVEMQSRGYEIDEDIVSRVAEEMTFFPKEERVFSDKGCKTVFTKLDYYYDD
Assay [9] shares this target. The assay is described as follows: torsin A mutant lysate binding on microarrays – cell lysate, small-molecule microarray, COS7 lysate, 635/667 nm fluorescence, primary screen (AID 1150).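 Further: score pools 667 nm emission and signal to noise measuring lysate protein binding.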 Particulars: COS7 hTOR1A mutant lysate, 635 nm fluorescence, higher = more signal.
Assay [10] deals with Sonic hedgehog protein (Shh). In words: Sonic hedgehog microarray binding compounds – biochemical, small-molecule microarray, 635/667 nm fluorescence, primary screen (AID 1151).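 Further: Shh protein binding to compounds spotted on small-molecule microarray slides; score combines spot fluorescence intensity with signal-to-noise across triplicate slides.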 Particulars: 635 nm fluorescence, higher = more signal.
A short description of assay [11]: optical density shifts of acrAB sulA E. coli – strain DRC41, OD650, 48 h, E. coli filamentation inducer project, primary screen (AID 1152).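 Further: E. coli MC1000 strain DRC41 lacking acrAB efflux pump and sulA.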 Particulars: higher = more signal, called active from +8 up or from −8 down.
A short description of assay [12]: probe aLefty1 binding on compound microarray – biochemical, small-molecule microarray, 635/667 nm fluorescence, primary screen (AID 1153).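 Further: score merges spot fluorescence with signal-to-noise ratio from the scanned slide images.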 Particulars: higher = more signal.
The nature of assay [13]: plasmodial surface anion channel blockers, osmotic lysis – cell-based, P. falciparum Indochina, OD700, 1 h, primary screen (AID 1154). To be noted: P. falciparum Indochina infected RBC osmotic lysis, higher = more signal, called active from +8 up or from −8 down.
The nature of assay [14]: plasmodial surface anion channel blockers, osmotic lysis – cell-based, P. falciparum Indochina, OD700, 2 h, primary screen (AID 1155).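 Further: lysis reports solute entry through the parasite surface anion channel PSAC.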 Particulars: P. falciparum Indochina infected erythrocytes, higher = more signal, called active from +8 up or from −8 down.
Assay [15] in a line: changes in parasitized red cell lysis, either direction – P. falciparum Indochina, OD700, 3 h, PSAC antagonist project, primary screen (AID 1156). Particulars: P. falciparum-infected erythrocytes, osmotic lysis, higher = more signal, called active from +8 up or from −8 down.
Assay [16] in a line: plasmodial surface anion channel blockers, osmotic lysis – cell-based, P. falciparum Indochina, OD700, 18 h, primary screen (AID 1157). To be noted: P. falciparum Indochina infected erythrocytes, osmotic lysis OD700, 18 h; higher = more signal, called active from +8 up or from −8 down.
Assay [17] can be described thus: S6 kinase pathway phospho-S6 level changes – cell-based, A549, cytoblot, luminescence, serum-stimulated, primary screen (AID 1158).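 Further: serum-stimulated A549 lung adenocarcinoma cells; signal is phosphorylated S6 detected by cytoblot immunostaining with HRP secondary.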 To be noted: 5 h, higher = more signal.
Assay [18] concerns the target NADPH oxidase 2 (Homo sapiens) (UniProt P04839). The assay is described as follows: compounds shifting NOX2 Amplex Red fluorescence – cell-based, HEK293-NOX2, PMA-stimulated, NOX inhibitor project, primary screen (AID 1159). Further: test concentration not given here. To be noted: 45 min, higher = more signal, called active from +8 up or from −8 down.
Assay [19] has as its target NADPH oxidase 4 (Homo sapiens) (UniProt Q9NPH5). The assay is described as follows: compounds shifting NOX4 Amplex Red fluorescence – cell-based, HEK293-NOX4, tetracycline-induced, NOX inhibitor project, primary screen (AID 1160). Particulars: HEK293-NOX4, Amplex Red H2O2 fluorescence, 45 min; higher = more signal, called active from +8 up or from −8 down.
The target of assay [20] is NADPH oxidase 5 (Homo sapiens) (UniProt Q96PH1). The assay is described as follows: compounds shifting NOX5 Amplex Red fluorescence – cell-based, HEK293-NOX5, NOX inhibitor project, primary screen (AID 1161). To be noted: HEK293-NOX5, ionomycin, 45 min, higher = more signal.
Sequence of NADPH oxidase 5 (Homo sapiens) (Q96PH1 whole entry, looked up): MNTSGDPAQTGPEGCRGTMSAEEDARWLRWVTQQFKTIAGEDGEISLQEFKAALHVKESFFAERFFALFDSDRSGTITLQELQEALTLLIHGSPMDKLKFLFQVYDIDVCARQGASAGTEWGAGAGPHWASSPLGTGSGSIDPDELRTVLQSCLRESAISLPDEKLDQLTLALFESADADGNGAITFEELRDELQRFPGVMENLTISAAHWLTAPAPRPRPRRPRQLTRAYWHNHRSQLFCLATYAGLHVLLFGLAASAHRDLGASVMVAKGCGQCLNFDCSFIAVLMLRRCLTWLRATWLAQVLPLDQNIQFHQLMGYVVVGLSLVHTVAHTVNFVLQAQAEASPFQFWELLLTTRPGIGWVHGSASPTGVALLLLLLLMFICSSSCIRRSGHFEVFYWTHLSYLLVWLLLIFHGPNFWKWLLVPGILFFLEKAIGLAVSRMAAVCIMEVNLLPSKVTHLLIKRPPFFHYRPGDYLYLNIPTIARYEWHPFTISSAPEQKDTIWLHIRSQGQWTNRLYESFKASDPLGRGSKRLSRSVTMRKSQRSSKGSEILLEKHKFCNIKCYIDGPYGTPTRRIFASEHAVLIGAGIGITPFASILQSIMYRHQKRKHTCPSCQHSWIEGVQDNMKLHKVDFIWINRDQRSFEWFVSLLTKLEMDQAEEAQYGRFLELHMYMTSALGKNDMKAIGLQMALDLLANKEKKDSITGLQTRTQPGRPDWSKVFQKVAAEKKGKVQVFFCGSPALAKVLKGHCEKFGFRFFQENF

Activity calls are given as the source filed them. Unless noted, how the calls were made is not given here.

Data on four molecules can be found in PubChem BioAssay.

Sequence of NADPH oxidase 2 (Homo sapiens) (P04839 whole entry, looked up): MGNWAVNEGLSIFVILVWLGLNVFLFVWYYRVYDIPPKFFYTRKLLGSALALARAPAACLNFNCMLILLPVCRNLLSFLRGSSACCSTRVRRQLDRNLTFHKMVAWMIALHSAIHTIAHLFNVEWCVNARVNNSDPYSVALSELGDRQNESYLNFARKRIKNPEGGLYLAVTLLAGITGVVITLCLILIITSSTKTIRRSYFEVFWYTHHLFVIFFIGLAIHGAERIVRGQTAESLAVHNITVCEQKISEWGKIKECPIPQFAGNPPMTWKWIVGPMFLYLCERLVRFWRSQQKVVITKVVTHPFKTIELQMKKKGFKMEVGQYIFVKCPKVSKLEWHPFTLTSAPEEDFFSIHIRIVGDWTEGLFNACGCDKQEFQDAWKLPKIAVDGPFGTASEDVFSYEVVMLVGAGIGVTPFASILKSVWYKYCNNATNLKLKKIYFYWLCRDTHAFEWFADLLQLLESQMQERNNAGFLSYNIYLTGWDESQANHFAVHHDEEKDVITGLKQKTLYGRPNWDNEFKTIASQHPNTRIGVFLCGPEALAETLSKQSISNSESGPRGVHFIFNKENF
Sequence of Streptavidin (Streptomyces avidinii) (P22629 whole entry, looked up): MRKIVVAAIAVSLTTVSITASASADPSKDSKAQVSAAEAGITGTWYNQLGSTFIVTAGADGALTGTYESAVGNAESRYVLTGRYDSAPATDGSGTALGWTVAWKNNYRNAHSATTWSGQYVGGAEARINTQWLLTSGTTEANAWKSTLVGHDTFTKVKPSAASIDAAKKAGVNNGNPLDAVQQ
Sequence of NADPH oxidase 4 (Homo sapiens) (Q9NPH5 whole entry, looked up): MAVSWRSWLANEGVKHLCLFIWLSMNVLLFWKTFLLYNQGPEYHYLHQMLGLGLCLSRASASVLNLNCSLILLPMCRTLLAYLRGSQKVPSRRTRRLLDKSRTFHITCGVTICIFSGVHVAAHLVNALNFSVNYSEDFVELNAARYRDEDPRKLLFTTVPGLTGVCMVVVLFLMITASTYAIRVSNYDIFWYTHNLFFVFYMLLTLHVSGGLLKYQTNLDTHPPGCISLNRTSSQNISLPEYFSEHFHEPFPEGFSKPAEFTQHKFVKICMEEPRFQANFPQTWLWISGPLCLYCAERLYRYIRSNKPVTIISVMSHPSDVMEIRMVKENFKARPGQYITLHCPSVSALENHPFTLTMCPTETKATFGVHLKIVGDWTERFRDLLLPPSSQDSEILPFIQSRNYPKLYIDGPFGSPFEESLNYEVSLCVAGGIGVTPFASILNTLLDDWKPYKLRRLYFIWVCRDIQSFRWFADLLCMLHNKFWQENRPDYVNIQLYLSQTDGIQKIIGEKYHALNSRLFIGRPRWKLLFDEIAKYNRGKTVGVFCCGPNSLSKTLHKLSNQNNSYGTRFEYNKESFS

Consider `O=C1NC(=O)C2C1C=CC(C(O)C1CCCCC1)N2Nc1ccccn1` (stereo not given), for which the composite z-score is 0.0408 in [1]; -0.15 in assay [6]; -0.0762 in [7]; 0.254 in the assay with Torsin-1A (Homo sapiens) [8]; 0.852 with Torsin-1A (Homo sapiens) [9]; 0.278 in assay [10]. The composite z-score in [12] was -0.0779. The z-score is 1.06 (inactive) in assay [2]; -1.42 (inactive) in assay [3]; 0.433 (inactive) in assay [4]; 1.29 (inactive) in assay [5]; -1.72 (inactive) in [11]; 0.188 (inactive) in [13]. In addition, the z-score was 0.567 (inactive) in assay [14]; -0.489 (inactive) in assay [15]; 0.433 (inactive) in assay [16]; -0.621 in [17]; -1.2 (inactive) in assay [18]; -3.29 (inactive) in assay [19]. In [20], the z-score was -2.69.
In the case of `CC(C)(C)OC(=O)CC[C@@]1(C(=O)N2CCOCC2)N=C(c2ccc(OCCCO)cc2)O[C@@H]1c1ccccc1CN=[N+]=[N-]`, the composite z-score in assay [1] is 1.14; in [6], 1.05; in assay [7] it was 0.529; in the assay with Torsin-1A (Homo sapiens) [8], 0.401; with Torsin-1A (Homo sapiens) [9] it was 2.23; in assay [10], -0.33. The composite z-score in assay [12] amounted to 0.85. Further, the z-score in assay [2] is -0.435 (inactive); in [3], -0.202 (inactive); in [4], 0.311 (inactive); in assay [5] it was -0.0177 (inactive); in assay [11], 0.409 (inactive); in [13], 27 (active). Moreover, the z-score was 14.9 (active) in [14]; -0.762 (inactive) in assay [15]; 1.11 (inactive) in assay [16]; -0.449 in assay [17]; 0.825 (inactive) in assay [18]; 2.1 (inactive) in assay [19]. The z-score in assay [20] amounted to 2.05.
In the case of `Cc1ccc(S[C@]2(C(=O)NC(C)C)CC(=O)N(Cc3ccccc3)[C@@H]2c2ccc(CO)cc2I)cc1`, the composite z-score was -0.114 in assay [1]; -0.864 in assay [6]; -0.128 in assay [7]; -0.782 in the assay with Torsin-1A (Homo sapiens) [8]; 0.0888 with Torsin-1A (Homo sapiens) [9]; -0.421 in assay [10]. In assay [12], the composite z-score came out at 0.164. For the same molecule, the z-score in assay [2] is -1.99 (inactive); in assay [3], 1.2 (inactive); in assay [4], 0.0548 (inactive); in [5] it was 0.0831 (inactive); in assay [11], 0.214 (inactive); in [13] it was 5.59 (inactive). The z-score was 0.654 (inactive) in [14]; 0.59 (inactive) in assay [15]; 0.231 (inactive) in assay [16]; -0.35 in assay [17]; 0.671 (inactive) in assay [18]; -0.818 (inactive) in assay [19]. Also, the z-score in assay [20] came out at 1.76.
For the molecule `COCCOC(=O)N1C(=O)[C@@]2(c3cc(C#CC4=CCCCC4)ccc31)[C@H](c1ccc(O)cc1)N1[C@H](c3ccccc3)[C@H](c3ccccc3)OC(=O)[C@H]1[C@@H]2C(=O)N1CCc2cc(OC)c(OC)cc2C1`, the composite z-score in assay [1] was -0.0266; in [6] it was 0.112; in [7], 0.103; with Torsin-1A (Homo sapiens) [8] it was 0.175; in the assay with Torsin-1A (Homo sapiens) [9] it was 0.893; in assay [10], 0.514. Also, the composite z-score in assay [12] was 0.0355. Further, the z-score in [2] was -0.713 (inactive); in [3], 0.315 (inactive); in [4], -0.375 (inactive); in [5], 0.109 (inactive); in assay [11], -0.164 (inactive); in [13], 0.751 (inactive). For the same molecule, the z-score in [14] is 0.394 (inactive); in assay [15], -6.44 (inactive); in assay [16] it was 0.0991 (inactive); in assay [17] it was -0.294; in [18], 1.48 (inactive); in assay [19], 1.04 (inactive). For the same molecule, in assay [20], the z-score came to 1.03.
